Screening data as filed in PubChem BioAssay.
Hits are enriched below; roughly 19% of the tested compounds scored in any of these assays.
DT40 TDP1 CPT = DT40-hTDP1 cell growth loss with CPT; chicken DT40 Tdp1-/-;hTDP1 cells + 20 nM CPT, ATP luminescence, 48 h; Potency, µM (highest dose often 46.2 µM), without a hit: top-dose activity change, negative = growth inhibition, usual class: inhibitors; 12% of 420,000 active; AID 686979; further: potency means the concentration at half of the fitted maximal effect; nearly all actives have a fitted effect of over 55% in size
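Chicken DT40 Tdp1-/- cells stably complemented with human TDP1 were seeded at 400 cells/well in medium containing 20 nM camptothecin, exposed to pin-transferred compounds, and grown at 37 °C for at least 48 hr. Viability was read as ATP luminescence.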
IL1B secr inh = inflammasome signaling inhibition, IL-1 beta readout. THP-1 LPS/ATP IL-1B secretion, AlphaLISA, 16 h; hits give low values. activity change, % at 57.5 µM. 4.7% of 360,000 active. AID 743279; in the data active means activity change below about -50%; inconclusive means mostly about -30% to -49%
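THP-1 cells pretreated 1 hr with compounds (up to 57.5 uM final), then stimulated with LPS (250 ng/mL final) plus ATP (1.25 mM final); secreted IL-1B measured by AlphaLISA after 16 hr, decreased signal indicating inhibition.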
HT1080NT lethal = kills 2HG-producing HT-1080-NT fibrosarcoma cells; HT-1080-NT fibrosarcoma viability, CellTiter-Glo ATP luminescence, 48 h; Potency, µM (highest dose often 46.1 µM), for the others: at the top dose activity, negative = less viability, usual class: cytotoxic; 1.6% of 360,000 active; AID 686970;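 further: NT is the 2HG producing partner of a matched IDH1 knockdown line; potency means the concentration at half of the fitted maximal effect; 0% = DMSO-treated cells and -100% = media-only wells without cells; nearly all actives have a fitted effect of over 55% in size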
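Fibrosarcoma NT cells, 750 per well in 5% FBS RPMI, were exposed to compound for 48 hours. Viability: CellTiter-Glo luminescence.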
TDP1 cell noCPT = qHTS for Inhibitors of human tyrosyl-DNA phosphodiesterase 1 (TDP1): qHTS in cells in absence of CPT; DT40 Tdp1-/- hTDP1 cells, no CPT, ATP luminescence, 48 h; AID 686978, 2013; 15% of 420,000 active; Potency, µM (series often up to 46.2 µM), for the others: top-dose activity change, negative = growth inhibition, actives largely listed as inhibitors; further: potency means the concentration at half of the fitted maximal effect; nearly all actives have a fitted effect of over 55% in size
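DT40 Tdp1-/-;hTDP1 cells, no CPT (DMSO vehicle only), 400 cells/well; compounds pin-transferred; ≥48 hr, 37 °C; CellTiter-Glo 30 min RT dark, luminescence read.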
ELG1 repair inh = blocks ELG1-dependent DNA repair in HEK293T cells; Potency, µM (top dose mostly 46.1 µM), for the others: at the highest dose activity change, negative = inhibition, most hits filed as inhibitors; 2.3% of 330,000 active; HEK293T ELG1-luciferase reporter, luminescence, 16 h; DNA damage induced by 5-fluorouridine; AID 504467; further: potency means the concentration at half of the fitted maximal effect; nearly all actives have a fitted effect of over 55% in size
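DMSO vehicle served as the neutral condition. Each well held 2,000 cells given 5-fluorouridine plus compound; after 16 hr at 37 °C/5% CO2, ONE-Glo was added and luciferase measured 30 min later.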
HT1080 IDH1KD tx = kills HT-1080 cells with IDH1 knockdown; HT-1080 IDH1 knockdown viability, ATP luminescence, 48 h; Potency, µM (series often up to 46.1 µM), without a hit: top-dose activity, negative = toxicity, most hits filed as cytotoxic; 2% of 360,000 active; AID 686971;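 further: potency means the concentration at half of the fitted maximal effect; 0% = DMSO wells and -100% = cell-free medium wells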
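Knockdown cells (IDH1KD HT-1080) received compounds 2 h after plating at 750 cells/well and were kept 48 h at 37 °C in 5% FBS RPMI. A CellTiter-Glo luminescence read gave % activity for curve fitting.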
* marks the source's active call; other numbers are inactive results; ? = inconclusive; nt = no result shown; [ ] = remark or other dose. Unless noted, the call rests on the fitted dose curve; in most records, active means well fitted curve in the direction sought with a large enough effect; inconclusive means small, poorly fitted or top-dose-only effect, or another doubt; inactive means no such curve, though single readings can be large; an effect the other way counts as inactive or inconclusive. Unless noted, on the % scale 0 is the no-effect control and ±100 the full control effect.

SMILES	DT40 TDP1 CPT	IL1B secr inh	HT1080NT lethal	TDP1 cell noCPT	ELG1 repair inh	HT1080 IDH1KD tx
COCC(=O)Nc1ccc(N2CCCC2)c(S(=O)(=O)Nc2ccccc2OC)c1	-18%	-19	-1%	-24%	-1%	-2%
COc1ccc(CCNC(=O)c2cccc(S(=O)(=O)N3CCc4ccccc4C3)c2)cc1	?	?	0%	?	?	-16%
CCN(CC)CCn1c(NCc2ccc3c(c2)OCO3)nc2ccccc21	13µM*	-16	-13%	16µM*	-18%	-8%
CC1CC(C)CN(S(=O)(=O)c2ccc(C(=O)N(C)Cc3ccccc3)cc2)C1 (stereo not drawn)	?	18	-9%	21µM*	-24%	-16%
Nc1c(C(=O)OCC2CCCO2)c2nc3ccccc3nc2n1C1CCCC1 (stereo not drawn)	?	2	-2%	12µM*	?	-4%
Cc1ccc(Oc2c(C=O)c3ccccc3n2C)cc1	3.3µM*	-18	-19%	?	?	-15%
CCC1CCCCN1C(=O)CSc1nnc(-c2ccc(Cl)cc2)o1 (stereo not drawn)	21µM*	20	1%	16µM*	-15%	3%
Cn1ccnc1SCC(=O)Nc1cccc(S(=O)(=O)N2CCCCC2)c1	3%	3	12%	2%	-1%	5%
O=C(NNC(=O)c1ccccc1O)c1ccc(Br)cc1	?	31	-29%	?	?	?
Cc1cccc(Nc2nc3ccccc3n3c(N)nnc23)c1	6%	nt	nt	-30%	nt	nt
CS(=O)(=O)N(CC(=O)N1CCN(Cc2ccccc2)CC1)c1cccc(F)c1	1%	10	11%	0%	2%	11%
CC(C)(C)C1CCc2c(sc(NC(=O)Cn3nnc(-c4cccc(C(F)(F)F)c4)n3)c2C#N)C1 (stereo not drawn)	-2%	nt	nt	-1%	nt	nt
CCOC(=O)c1ccc(NC(=S)N(CCCN2CCCCC2)Cc2ccco2)cc1	-10%	-53*	?	?	0%	?
CCCCN(CC)C(=O)C1CCCN(c2ncnc3c2nc2n3CCCCC2)C1 (stereo not drawn)	?	nt	nt	21µM*	nt	nt
O=C(Nc1ccc(Oc2ccccc2)cc1)c1csc([C@H]2C[C@H](O)[C@@H](CO)O2)n1	16µM*	46	?	10µM*	nt	?
CC1=NNC(=O)C1CC(=O)N/N=C/C(Br)=C/c1ccccc1 (stereo not drawn)	21µM*	-4	9%	21µM*	6%	-2%
CCCNC(=O)c1ccc(N2CCC3(CC2)CC(c2ccccc2)=NO3)c(NC(=O)c2cccc(C)c2)c1	8.2µM*	-10	-2%	?	?	-5%
CCOC(=O)c1c(NC(C)=O)c2c3c(sc2n1Cc1cccc(Cl)c1)CCCC3	?	nt	nt	15µM*	nt	nt
CCOc1ccccc1CNn1cnnc1SCC(=O)NC(C)(C)C	3%	-3	4%	-2%	nt	4%
O=C(C[n+]1cccc(/C=N/O)c1)NC(=O)Nc1ccccc1	-9%	nt	7%	6%	nt	4%
COc1ccc(C(=O)N/N=C(\c2ccccc2)c2ccccn2)cc1	2.9µM*	-23	?	2.6µM*	?	?
CCOC(=O)N1CCc2c(sc3c2C(=O)NC(c2ccc(N(C)C)cc2)N3)C1 (stereo not drawn)	2.3µM*	nt	nt	3.7µM*	nt	nt
Cc1[nH]c2ccccc2c1CCN(Cc1cccnc1)C(=S)Nc1cccc(F)c1	?	-70*	-26%	?	?	-13%
C=C(CCO)C1=CCN(S(=O)(=O)C(C)(C)C)[C@H]1CCO	-4%	-2	0%	-3%	nt	4%
COc1ccccc1CNC(=O)c1cc(-c2cccnc2)nc2ccccc12	?	15	-4%	?	?	-12%
SMILES	DT40 TDP1 CPT	IL1B secr inh	HT1080NT lethal	TDP1 cell noCPT	ELG1 repair inh	HT1080 IDH1KD tx
CCOc1ccc(NC(=O)COc2ccc(S(=O)(=O)N3CCOCC3)cc2)cc1	3.3µM*	8	12%	?	-1%	18%
COC(=O)C1C(=O)c2c([nH]c(C(=O)OC3CCCC3)c2C)CC1C (stereo not drawn)	-78%	?	2%	?	nt	-1%
COc1ccc(C(=O)Nc2ccccc2)cc1S(=O)(=O)Nc1ccc(Br)cc1	-9%	nt	nt	-12%	nt	nt
O=S(=O)(c1cccs1)N1CCN(Cc2cccc(F)c2)CC1	-24%	6	4%	3%	9%	10%
O=C(c1ccccc1)N1CCC(CC2CC(c3cccc(Br)c3)=NO2)(C(=O)NCC2CCCCC2)CC1 (stereo not drawn)	?	-24	-9%	?	?	-5%
O=C1CC(N2CCCCCC2)C(=O)N1c1ccc2c(c1)OCO2 (stereo not drawn)	3.7µM*	-6	?	6.3µM*	4%	?
Cc1ccccc1Nc1c(-c2ccccc2)nc2cccc(C)n12	?	nt	?	3.2µM*	nt	-24%
CC(C)(C)[C@H]1CCC(=O)N([C@H](CN=[N+]=[N-])Cc2ccccc2)CC1	14µM*	2	6%	20µM*	-9%	3%
CCOC(=O)Nc1cccc(OCC(=O)Nc2ccc(OC)cc2OC)c1	?	53	17%	9.2µM*	?	-10%
CN1C(=O)/C(=C\c2ccccc2F)Sc2ccc(C(=O)NC3CCN(Cc4ccccc4)CC3)cc21	18µM*	-14	21µM*	23µM*	?	16µM*
COc1ccc(C(=O)C2CCCN(S(=O)(=O)c3ccc(C(C)=O)cc3)C2)c(C)c1 (stereo not drawn)	16µM*	?	-2%	12µM*	-23%	-12%
CN(C)c1nc2c(N)ncnc2n1[C@H]1O[C@@H](CO)[C@H](O)[C@@H]1O	10%	34	2%	-14%	-8%	-4%
CC(=O)c1ccc(NC(=O)C2=CC(c3cccs3)=NS(=O)(=O)N2C)cc1	?	-11	0%	16µM*	6%	-2%
Cc1coc2c1C(=O)C(=O)c1c-2ccc2c(C)cccc12	2.9µM*	-12	-11%	4.6µM*	?	-14%
CC(C)NC(=O)Nc1cccc2c1O[C@H](CN(C)C(=O)NC1CCCCC1)[C@H](C)CN([C@H](C)CO)C2=O	-14%	15	-2%	-5%	?	-4%
